In article PMC11006913:

target: HOXA4 (Homo sapiens, UniProt Q00056 201-287, W262R); test: PBM; 200 nM protein, PBS; details: dsDNA, one strand shown
Sequence (Q00056 201-287 W262R): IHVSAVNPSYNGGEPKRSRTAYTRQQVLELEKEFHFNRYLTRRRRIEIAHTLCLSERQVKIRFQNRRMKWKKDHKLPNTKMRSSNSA

Row | Sequence | binding signal
1 | AAGCTAAT | 10.3 upbm affinity estimate (log intensity, higher = more binding, comparable within an allelic series)
2 | GTAAATAC | 10.3 upbm affinity estimate (log intensity, higher = more binding, comparable within an allelic series)
3 | CACCCTGG | 9.95 upbm affinity estimate (log intensity, higher = more binding, comparable within an allelic series)
4 | CATGATTA | 10.4 upbm affinity estimate (log intensity, higher = more binding, comparable within an allelic series)
5 | ACCCTAGG | 9.88 upbm affinity estimate (log intensity, higher = more binding, comparable within an allelic series)
6 | CAATCACG | 10.3 upbm affinity estimate (log intensity, higher = more binding, comparable within an allelic series)
7 | CACGGTGC | 9.98 upbm affinity estimate (log intensity, higher = more binding, comparable within an allelic series)
8 | CCTCCAGC | 9.79 upbm affinity estimate (log intensity, higher = more binding, comparable within an allelic series)
9 | CTCATCTA | 10.3 upbm affinity estimate (log intensity, higher = more binding, comparable within an allelic series)
10 | GATTTATA | 10.4 upbm affinity estimate (log intensity, higher = more binding, comparable within an allelic series)
11 | AGGGCGAG | 9.83 upbm affinity estimate (log intensity, higher = more binding, comparable within an allelic series)
12 | ACCTGCCG | 9.93 upbm affinity estimate (log intensity, higher = more binding, comparable within an allelic series)
13 | AGGGGGCA | 9.67 upbm affinity estimate (log intensity, higher = more binding, comparable within an allelic series)
14 | AGTCCTTC | 9.96 upbm affinity estimate (log intensity, higher = more binding, comparable within an allelic series)
15 | AGCTCCCC | 9.71 upbm affinity estimate (log intensity, higher = more binding, comparable within an allelic series)
16 | CTCCCACC | 9.83 upbm affinity estimate (log intensity, higher = more binding, comparable within an allelic series)
17 | ACGTTAAT | 10.6 upbm affinity estimate (log intensity, higher = more binding, comparable within an allelic series)
18 | CCACGCCC | 9.84 upbm affinity estimate (log intensity, higher = more binding, comparable within an allelic series)
19 | GTCTATAA | 10.4 upbm affinity estimate (log intensity, higher = more binding, comparable within an allelic series)
20 | CCTCGTCC | 9.94 upbm affinity estimate (log intensity, higher = more binding, comparable within an allelic series)

Row | Sequence | binding signal
21 | AGTAATTC | 10.4 upbm affinity estimate (log intensity, higher = more binding, comparable within an allelic series)
22 | CCCCGACC | 9.87 upbm affinity estimate (log intensity, higher = more binding, comparable within an allelic series)
23 | AATCCCCC | 9.83 upbm affinity estimate (log intensity, higher = more binding, comparable within an allelic series)
24 | TAAAATTA | 10.3 upbm affinity estimate (log intensity, higher = more binding, comparable within an allelic series)
25 | AGTCCCCG | 9.96 upbm affinity estimate (log intensity, higher = more binding, comparable within an allelic series)
26 | CAGACCTC | 9.86 upbm affinity estimate (log intensity, higher = more binding, comparable within an allelic series)
27 | CCCATGGC | 9.82 upbm affinity estimate (log intensity, higher = more binding, comparable within an allelic series)
28 | CAGGGGGA | 9.68 upbm affinity estimate (log intensity, higher = more binding, comparable within an allelic series)
29 | AACGAATT | 10.3 upbm affinity estimate (log intensity, higher = more binding, comparable within an allelic series)
30 | ACGTTTAG | 10.2 upbm affinity estimate (log intensity, higher = more binding, comparable within an allelic series)
31 | CCTCCGTC | 9.85 upbm affinity estimate (log intensity, higher = more binding, comparable within an allelic series)
32 | CCTTCCCG | 9.88 upbm affinity estimate (log intensity, higher = more binding, comparable within an allelic series)
33 | CCAGCGGG | 9.83 upbm affinity estimate (log intensity, higher = more binding, comparable within an allelic series)
34 | AGGAGTCC | 9.98 upbm affinity estimate (log intensity, higher = more binding, comparable within an allelic series)
35 | GGACTCCC | 9.88 upbm affinity estimate (log intensity, higher = more binding, comparable within an allelic series)
36 | GAAGGGGA | 9.88 upbm affinity estimate (log intensity, higher = more binding, comparable within an allelic series)
37 | CGTCAATA | 10.2 upbm affinity estimate (log intensity, higher = more binding, comparable within an allelic series)
38 | GAGTAATA | 10.3 upbm affinity estimate (log intensity, higher = more binding, comparable within an allelic series)
39 | CCTGGGCG | 9.75 upbm affinity estimate (log intensity, higher = more binding, comparable within an allelic series)
40 | ATAAATCG | 10.2 upbm affinity estimate (log intensity, higher = more binding, comparable within an allelic series)

target: HOXA4 (Homo sapiens, UniProt Q00056 201-287, R217L); test: PBM; 200 nM protein, PBS; details: dsDNA, one strand shown
Sequence (Q00056 201-287 R217L): as the sequence (Q00056 201-287 W262R) above, with R17L, R62W counted along it

Row | Sequence | binding signal
41 | CACCCTGG | 9.74 upbm affinity estimate (log intensity, higher = more binding, comparable within an allelic series)
42 | CATGATTA | 11.4 upbm affinity estimate (log intensity, higher = more binding, comparable within an allelic series)
43 | ACCCTAGG | 9.89 upbm affinity estimate (log intensity, higher = more binding, comparable within an allelic series)
44 | CAATCACG | 10.8 upbm affinity estimate (log intensity, higher = more binding, comparable within an allelic series)
45 | CACGGTGC | 9.8 upbm affinity estimate (log intensity, higher = more binding, comparable within an allelic series)
46 | CCTCCAGC | 9.82 upbm affinity estimate (log intensity, higher = more binding, comparable within an allelic series)
47 | AGGGCGAG | 9.74 upbm affinity estimate (log intensity, higher = more binding, comparable within an allelic series)
48 | ACCTGCCG | 9.82 upbm affinity estimate (log intensity, higher = more binding, comparable within an allelic series)
49 | AGGGGGCA | 9.81 upbm affinity estimate (log intensity, higher = more binding, comparable within an allelic series)
50 | AGTCCTTC | 9.81 upbm affinity estimate (log intensity, higher = more binding, comparable within an allelic series)
51 | AGCTCCCC | 9.69 upbm affinity estimate (log intensity, higher = more binding, comparable within an allelic series)
52 | CTCCCACC | 9.72 upbm affinity estimate (log intensity, higher = more binding, comparable within an allelic series)
53 | ACGTTAAT | 11.6 upbm affinity estimate (log intensity, higher = more binding, comparable within an allelic series)
54 | CCACGCCC | 9.85 upbm affinity estimate (log intensity, higher = more binding, comparable within an allelic series)
